Assay results taken from PubChem BioAssay.

system: not listed separately; test: small-molecule microarray binders of probe aEGFR, primary screen, biochemical, biotinylated probe, 635/667 nm fluorescence (AID 1097); settings: higher = more signal;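 note: probe is a biotinylated anti-EGFR antibody binding compounds printed on slides; score combines fluorescence near 667 nm and signal to noise of each spot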

Structure (SMILES)	composite z-score
CC(C)=CCCC(C)=CCON=C1C[C@@H](O)[C@@H](O)[C@@H]2[C@@H]3C(=O)N(c4ccc(F)cc4F)C(=O)[C@@H]3CC[C@@H]12	-0.0381
CCc1cc2c(nc1CC)CCN(CCC(C)=NO[C@H](C)c1cn([C@H](CO)Cc3ccccc3)nn1)C2	-0.142
COC(=O)[C@H](C)NC(=O)CCC1CC(OC(=O)NCCc2ccc(F)cc2)CC2(CCCC(COC(=O)NCCC(C)C)O2)O1 (stereo not given in full)	-0.111
CCN1C(=O)[C@@H]2[C@H]3C(=CC[C@@H]2C1=O)C1(OCCCO1)[C@H]1O[C@H]1[C@H]3O	0.0043
CCCNC(=O)OC[C@H]1O[C@H](CCON=C(C)CCN2CCc3nc(CC)c(CC)cc3C2)C=C[C@@H]1Oc1ccc(OC)cc1	-0.0381
COc1cccc([C@H]2Oc3ccc(OC)cc3C(=NO[C@H](C)c3cn([C@H](CO)Cc4ccccc4)nn3)[C@@H]2O)c1	-0.188
Cc1ccc(S(=O)(=O)n2c3ccccc3c3nnc(C(=O)c4ccccc4)nc32)cc1	0.0099
CCOC(=O)[C@H](Cc1ccccc1)NC(=O)CCC1CC(OC(=O)NCc2ccc3c(c2)OCO3)CC2(CCCC(COC(=O)NCCc3ccccc3OC)O2)O1 (stereo not given in full)	0.0287
Cn1c(=O)n2n(c1=O)[C@H]1[C@H](O)[C@@H]3O[C@@H]3C(=O)[C@H]1CC2	-0.0508
C[C@@H]1CC[C@H]2C(=O)O[C@@H](Cc3ccccc3)CN2[C@H]1c1ccc(Br)cc1	-0.0485
CCOC(=O)[C@H](CC(C)C)NC(=O)CCC1CC(OC(=O)NCCc2ccc(F)cc2)CC2(CCCC(COC(=O)NCCc3ccc(Cl)cc3)O2)O1 (stereo not given in full)	-0.123
CO[C@H]1COC(=O)[C@H](C)NC(=O)CC=C[C@@H](C)[C@H](OC)COC(=O)[C@@H](OCc2ccccc2)C=C[C@@H]1C	-0.15
C#CCCCON=C1C[C@@H](O)[C@@H](O)[C@@H]2[C@@H]3C(=O)N(c4ccc(F)cc4F)C(=O)[C@@H]3CC[C@H]12	-0.0187
O=C1C[C@@H](O)[C@@H](O)[C@@H]2[C@@H]3C(=O)N(Cc4ccc5c(c4)OCO5)C(=O)[C@@H]3CC[C@H]12	0.0135

system: Plasmodium falciparum Sir2 (PF13_0152, Sir2A); test: pfSir2 binders on small-molecule microarrays, primary screen, biochemical, small-molecule microarray, 635 nm fluorescence (AID 1098); settings: small-molecule microarray binding, fluorescence 635 nm; higher = more signal;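 note: score merges spot fluorescence intensity with its signal-to-noise ratio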

Structure (SMILES)	composite z-score
COc1ccc(O[C@H]2C=C[C@@H](c3ccccc3)O[C@@H]2CON=CC[C@@H]2C=C[C@H](OC(C)=O)[C@@H](COC(C)=O)O2)cc1	0.277
CO[C@H]1COC(=O)CC=C[C@@H](C)[C@H](NS(=O)(=O)c2ccc(C)cc2)COC(=O)CCC[C@@H]1C	0.684
CON=CC[C@@H]1C=C[C@H](OC(C)=O)[C@@H](COC(C)=O)O1	0.0728
C=COC[C@@H]1CN2[C@@H](CC[C@@H](C)[C@@H]2c2ccc(Br)cc2)C(=O)O1	0.0845
O=C1[C@H]2[C@H]3[C@H](O)[C@H](O)CC(=NOCc4ccccc4)[C@@H]3CC[C@H]2C(=O)N1Cc1ccc2c(c1)OCO2	0.0183
COC(=O)NCC=Cc1nc(CCCO)co1	0.439
CO[C@H]1COC(=O)CC=C[C@H](C)[C@@H](OC)COC(=O)[C@@H](C)COC(=O)CC=C[C@@H]1C	0.567
COC(=O)[C@@H]1CC[C@H](C)[C@@H](c2ccc(C)cc2)N1C(=O)c1ccc(C=NOC[C@@H](C)[C@H](OCc2ccccc2)C(C)C)cc1	0.854
COC(=O)CC=C[C@@H](C)[C@@H](C=NO[C@@H]1O[C@H](COC(C)=O)[C@@H](OC(C)=O)[C@H](OC(C)=O)[C@H]1OC(C)=O)NS(=O)(=O)c1ccc(C)cc1	-0.119
CCOC(=O)[C@H](CC(C)C)NC(=O)CCC1CC(OC(=O)NCc2cccc3ccccc23)CC2(CCCC(COC(=O)NCCOc3ccccc3)O2)O1 (stereo not given in full)	0.951
COc1cccc([C@H]2Oc3ccc(OC)cc3C(=NO[C@@H](C)c3cn([C@H](CO)Cc4ccccc4)nn3)[C@@H]2O)c1	0.482
COC(=O)CC=C[C@@H](C)[C@@H](C=NOC[C@H]1O[C@H](c2ccccc2)C=C[C@@H]1Oc1ccc(OC)cc1)NS(=O)(=O)c1ccc(C)cc1	-0.611
C=CC1=C[C@H](O)[C@@H]2O[C@@H]2C12OCCCO2	0.139
COC(=O)CC=C[C@@H](C)[C@H](OCc1cccc(-c2ccccc2)c1)C1CCCCC1	-0.632
CC(C)CON=C1C[C@@H](O)[C@@H](O)[C@@H]2[C@@H]3C(=O)N(Cc4ccc5c(c4)OCO5)C(=O)[C@@H]3CC[C@H]12	0.191
COc1ccc(O[C@H]2C=C[C@@H](c3ccccc3)O[C@@H]2CON=C(C)C)cc1	1.04
